# Source: PubChem BioAssay (NCATS)
# Results filed as inconclusive are left out. Activity calls are given as the source filed them. Calls come from the whole dose curve; as a rule, active = well fitted inhibition curve with a large enough effect; inconclusive = small, poorly fitted or top-dose-only effect; inactive = no such curve, though single readings can be large or run the other way.
# Assay: P-glycoprotein substrates identified in KB-3-1 adenocarcinoma cell line, qHTS therapeutic library screen (AID 1346986); note: nearly all actives have a fitted effect of over 60% in size
# Settings: KB-3-1 parental cells viability, CellTiter-Glo, 72 h; series mostly up to 44.5 µM
# Summary of the method: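 Using luminescence to quantify ATP, parental and P-gp-overexpressing KB cells were compared after 72 h compound titration. KB-8-5-11 was also run with the P-gp inhibitor tariquidar.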
row,SMILES,outcome
1,COc1cc(/C=C/C(=O)O[C@H]2[C@@H]3C=CO[C@@H](O[C@@H]4O[C@H](CO)[C@@H](O)[C@H](O)[C@H]4O)[C@@H]3[C@@]3(CO)O[C@@H]23)ccc1O,inactive [at 17.4 µM]
2,Nc1ncnc2c1ncn2[C@H]1O[C@@H](C(=O)N2CCN(CC(=O)Nc3cccc4c3CNC4=O)CC2)[C@H](O)[C@@H]1O,inactive
3,CC1(C)C[C@H](O)C[C@@]2(C)[C@H]1[C@H](O)C=C1COC(=O)[C@@]12O,inactive
4,COc1ccc(-c2ccn(CC[C@](C)(C(=O)NO)S(C)(=O)=O)c(=O)c2)c(F)c1,inactive
5,C[C@@H]1O[C@@H](O[C@H]2[C@H](OC(=O)[C@]34CCC(C)(C)C[C@H]3C3=CCC5[C@@]6(C)C[C@@H](O)[C@@H](O[C@@H]7O[C@H](CO)[C@@H](O)[C@H](O)[C@H]7O)[C@@](C)(CO)C6[C@H](O)C[C@@]5(C)[C@]3(C)CC4)OC[C@H](O)[C@@H]2O)[C@H](O)[C@H](O[C@@H]2OC[C@](O)(CO)[C@H]2O)[C@H]1O[C@@H]1OC[C@@H](O)[C@H](O[C@H]2O[C@H](C)[C@@H](O)[C@H](O)[C@@H]2O)[C@H]1O (some centres not stated),inactive [at 9.29 µM]
6,O=C(O)CCc1c(C(=O)O)[nH]c2cc(Cl)cc(Cl)c12,inactive [at 17.4 µM]
7,CC(=O)N[C@H](Cc1c[nH]c2ccccc12)C(=O)OCc1cc(C(F)(F)F)cc(C(F)(F)F)c1,inactive
8,C=C1C2(C)CC3C4(C)C=CC(=O)OC(C)(C)C4CCC3(C)C1(C(=O)OC)C(=O)C(C)(O)C2=O (configuration not stated),inactive [at 17.4 µM]
9,C=C[C@H]1[C@H](O[C@@H]2O[C@H](CO)[C@@H](O)[C@H](O)[C@H]2O)OC=C2C(=O)N3Cc4c([nH]c5ccccc5c4=O)[C@@H]3C[C@H]21,inactive [at 17.4 µM]
10,COC(=O)C1=COC(O[C@@H]2O[C@H](CO)[C@@H](O)[C@H](O)[C@H]2O)/C(=C\COC(=O)/C=C/c2ccccc2)C1CC(=O)OCCc1ccc(O)cc1 (some centres not stated),inactive [at 17.4 µM]
11,C=C1C[C@H](O)[C@@H](O)[C@@]2(C)C1[C@@H](O)[C@H]1OC(=O)C3[C@@H](C)[C@@H](O)[C@H](O)C2[C@]31C (some centres not stated),inactive
12,CC1(C)C[C@@H]2[C@H](C1)[C@@]1(C)C[C@]13C(O)OC[C@]3(O)[C@H]2O (some centres not stated),inactive
13,CCN1CCN(C(=O)N[C@@H](C(=O)N[C@@H]2C(=O)N3[C@@H]2SC(C)(C)[C@@H]3C(=O)O)c2ccccc2)C(=O)C1=O,inactive
14,CC(=O)OC12CC(C)C(O)C1/C=C(/COC1OC(CO)C(O)C(O)C1O)CCC1C(/C=C(\C)C2=O)C1(C)C (configuration not stated),inactive [at 17.4 µM]
15,C/C=C(\C)C(=O)O[C@H]1C=CC(=O)O[C@H]1/C=C/[C@H](O)[C@@H](C)O,inactive
16,O=C(O)c1ccc(NC(=O)[C@H](CC2CCCC2)n2cnc(C(F)(F)F)c2)nc1,inactive
17,C=C1CCc2occ(C)c2[C@H]2[C@H]1[C@@]13O[C@@]1(C[C@@H](C)[C@H]3OC(C)=O)[C@H]1O[C@@]21C,inactive
18,O=C(Nc1ccn(Cc2c(F)cccc2C(F)(F)F)n1)c1c(F)cccc1F,inactive [at 9.29 µM]
19,C/C=C(\C)C(=O)OC[C@H]1O[C@H](O[C@H]2O[C@H](CO)[C@@H](O)[C@H](O)[C@H]2O[C@@H]2O[C@H](CO)[C@@H](O)[C@H](O)[C@H]2O)[C@H](O[C@@H]2O[C@H](CO)[C@@H](O)[C@H](O)[C@H]2O)[C@@H](O)[C@@H]1O,inactive [at 17.4 µM]
20,CCCCCOC(=O)Nc1nc(=O)n(C2O[C@H](C)[C@@H](O)[C@H]2O)cc1F (some centres not stated),inactive
21,CC/C=C/C(O)C(O)C1=C(C)C(=O)C2(O1)C(=O)NC(OC)(C(=O)c1ccccc1)C2O (configuration not stated),inactive [at 17.4 µM]
22,COc1ccc2c(c1)N1C(=O)C[C@@]34C=CC[N@+]5([O-])CC[C@H]2[C@H](CC3)[C@@]145,inactive
23,COC(=O)C1=CO[C@@H](O[C@@H]2O[C@H](CO)[C@@H](O)[C@H](O)[C@H]2O)/C(=C\CO)[C@@H]1CC(=O)OCCc1ccc(O)cc1,inactive [at 17.4 µM]
24,N#Cc1cccc(-c2nc(-c3cccnc3)no2)c1,inactive [at 17.4 µM]
25,OC[C@@]1(O)CO[C@@H](OC[C@H]2O[C@@H](OCc3ccccc3)[C@H](O)[C@@H](O)[C@@H]2O)[C@@H]1O,inactive [at 17.4 µM]
26,COc1cnc(-n2cnc(C)n2)c2[nH]cc(C(=O)C(=O)N3CCN(C(=O)c4ccccc4)CC3)c12,inactive
27,Cc1ccc(-n2nc(C(C)(C)C)cc2NC(=O)Nc2cc(COc3cccnc3)[nH]n2)cc1,inactive
